Bioassay records as filed in PubChem BioAssay.
proKLK7 act = activators of human kallikrein-7 zymogen. AID 652039. 0.9% of 370,000 active. purified proKLK7, EDANS-DABCYL substrate fluorescence; 100% is mature enzyme control, 0% vehicle. activation, % at 7 µM;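 active means activation above the mean of all tested compounds plus 3 SD, computed per campaign excluding outliers beyond control limits, cut at about 13% in these data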
sPLA2-III inh = Inhibits HGIII-sPLA2 liposome hydrolysis, primary screen. QFRET BODIPY PC-A2 liposome hydrolysis, fluorescence. inhibition, % at 12.2 µM. 0.56% of 370,000 active. AID 743126;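 active means inhibition above mean plus 3 SD of compounds lying within the high and low control bounds, cut at about 19% in these data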
PLC-gamma1 inh = inhibitors of human phospholipase C gamma1; P19174; purified PLC-gamma1, fluorogenic substrate, fluorescence; inhibition, % at 12.2 µM; 0.84% of 370,000 active; AID 720700; in the data active means inhibition above about 9.5%
PLC-beta3 inh = blocks human PLC-beta3 enzyme activity | Q01970 | Purified PLC-beta3, fluorogenic substrate, fluorescence | inhibition, % at 12.2 µM | 0.18% of 370,000 active | AID 720704; in the data active means inhibition above about 11%
ADAM10 inh = inhibits human ADAM10; 0.62% of 370,000 active; recombinant ADAM10, EDANS/DABCYL FRET peptide cleavage, 3 h; AID 720582; inhibition, % at 7 µM;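 active means inhibition above a per-campaign cutoff equal to the mean of compounds falling between control-based bounds plus 3 SD, cut at about 20% in these data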
ADAM17 inh = inhibitors of human ADAM17 | recombinant ADAM17, EDANS/DABCYL FRET peptide cleavage | 0.83% of 370,000 active | P78536 | inhibition, % at 6.95 µM | AID 720648;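 active means inhibition above the mean of compounds lying between control limits plus 3 SD, set per campaign, cut at about 8.5% in these data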
Target sequence (P78536 215-824 limits assumed): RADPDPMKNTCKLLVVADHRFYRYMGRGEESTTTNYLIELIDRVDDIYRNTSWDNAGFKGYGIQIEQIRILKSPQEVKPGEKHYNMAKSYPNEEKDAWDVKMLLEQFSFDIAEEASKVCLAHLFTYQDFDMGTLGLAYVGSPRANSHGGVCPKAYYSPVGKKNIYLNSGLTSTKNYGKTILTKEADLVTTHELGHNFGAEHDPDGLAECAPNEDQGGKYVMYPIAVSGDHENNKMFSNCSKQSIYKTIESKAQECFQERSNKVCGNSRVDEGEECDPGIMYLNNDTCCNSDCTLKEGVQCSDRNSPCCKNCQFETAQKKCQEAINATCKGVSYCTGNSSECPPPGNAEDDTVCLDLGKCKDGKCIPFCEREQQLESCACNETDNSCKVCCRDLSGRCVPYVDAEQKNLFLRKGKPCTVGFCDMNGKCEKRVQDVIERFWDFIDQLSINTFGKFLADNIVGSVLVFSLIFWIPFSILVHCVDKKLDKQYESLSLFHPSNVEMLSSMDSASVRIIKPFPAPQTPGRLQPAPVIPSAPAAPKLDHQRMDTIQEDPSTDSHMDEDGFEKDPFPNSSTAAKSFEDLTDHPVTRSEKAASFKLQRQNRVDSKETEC
hGIII sPLA2 conf = human GIII-sPLA2 inhibition, confirmation; recombinant hGIII-sPLA2, BODIPY PC-A2 QFRET fluorescence; inhibition, % at 12.2 µM; 34% of 2,000 active; shares compounds with sPLA2-III inh;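 active means mean inhibition across triplicates above the hit cutoff set in the earlier primary screen, cut at about 19% in these data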
BODIPY interf = optically interferes with 535nm fluorescence in sPLA2 counter-screen; shares compounds with sPLA2-III inh; 8.5% of 2,000 active; BODIPY FL product fluorescence interference, QFRET; inhibition, % at 12.2 µM;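 active means average inhibition above the solvent-only control mean plus 3 SD, cut at about 6% in these data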
535nm interf DR = interferes with 535nm fluorescence in dose response counter-screen. shares compounds with sPLA2-III inh. BODIPY FL product fluorescence interference, cell-free. IC50, µM. 240 tested, under 10 active;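 active means IC50 at or below 10 µM; inactive means IC50 above 10 µM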
Large screens that a line does not name were inactive (follow-up assays come after a bar, where shown). A selection: hits, their analogues and other compounds. The true share with any hit is near 3.4%.

O=C(Nc1ccc(OC(=O)c2ccco2)cc1)c1ccco1	none
CCN(CC)C(=O)CC[C@H]1CC[C@]2(CCCN(C(=O)c3ccno3)C2)O1	none
S=C(Nc1ccccc1)Nc1nccs1	sPLA2-III inh 27.3 | hGIII sPLA2 conf 29.8 | BODIPY interf inactive | 535nm interf DR inactive
Cc1occc1C(=O)NNC(=S)Nc1ccccc1C(F)(F)F	sPLA2-III inh 21.4 | hGIII sPLA2 conf 26.6 | BODIPY interf inactive
COc1cc2c(cc1OC)C(c1ccc([N+](=O)[O-])cc1)NCC2 (configuration not stated)	sPLA2-III inh 19.5 | hGIII sPLA2 conf inactive | BODIPY interf inactive
CCCn1c(=S)[nH]c2cc(C(=O)N3CCN(C4CCCCC4)CC3)ccc2c1=O	sPLA2-III inh 20 | hGIII sPLA2 conf inactive | BODIPY interf inactive
O=C(NCC1CCN(C(=O)C(=O)c2cc3ccccc3o2)CC1)c1ccc2c(c1)OCCCO2	none
CC(C)CCNC(=O)c1ccc(Cn2c(=S)[nH]c3ccccc3c2=O)cc1	sPLA2-III inh 21 | hGIII sPLA2 conf 20 | BODIPY interf inactive
COc1ccc(CCN(Cc2cccs2)S(=O)(=O)c2ccc(C)c(C)c2)cc1OC	none
COc1ccc(-c2cc(C(=O)N3CCCCCC3)c3cc(C)ccc3n2)cc1	none
Cc1cccc(NC(=S)NNC(=O)c2ccccc2OC(F)F)c1	sPLA2-III inh 23.3 | hGIII sPLA2 conf 35.6 | BODIPY interf inactive
S=c1[nH]nc(-c2ccc(Cl)cc2)n1CCCN1CCOCC1	sPLA2-III inh 20.4 | hGIII sPLA2 conf inactive | BODIPY interf inactive
S=c1[nH]nc(-c2cccs2)n1Cc1ccccc1	sPLA2-III inh 20.0 | hGIII sPLA2 conf 20.8 | BODIPY interf inactive
O=C(NCC1CC1)c1cc2c(c(-c3cccc(-c4ccccc4F)c3)n1)[C@H](CCO)N(C(=O)CC1CC1)C2	none
CC1CCCCC1NC(=O)CSC1=Nc2ccccc2C2CC=NN12 (configuration not stated)	sPLA2-III inh 20 | hGIII sPLA2 conf inactive | BODIPY interf inactive
CNC(=S)NNC(=O)COc1ccc(C)c(C)c1	sPLA2-III inh 28 | hGIII sPLA2 conf 26 | BODIPY interf inactive
COC(=O)[C@]12C[C@H](CC(=O)N3CCOCC3)C(=O)N(Cc3ccc(Cl)cc3Cl)C1=C[C@H](C1CCCC1)O[C@@H]2C	sPLA2-III inh 77.0 | hGIII sPLA2 conf inactive | BODIPY interf inactive
NC(=O)c1cccc(S(=O)(=O)N2CCCCC2)c1	none
Cc1cccc(NC(=O)c2ccc3c(c2)OCCO3)c1	none
O=C(NCCNc1ccc([N+](=O)[O-])cc1)c1cccc(Br)c1	sPLA2-III inh 23 | hGIII sPLA2 conf inactive | BODIPY interf inactive
O=c1c2cc([N+](=O)[O-])cc([N+](=O)[O-])c2[nH]n1-c1ccccc1	sPLA2-III inh 20.9 | hGIII sPLA2 conf 26.8 | BODIPY interf inactive
COCCNCCCOc1ccc(C(C)(C)c2ccccc2)cc1	sPLA2-III inh 22 | hGIII sPLA2 conf inactive | BODIPY interf inactive
O=C1c2cccc(NCCCNCCO)c2C(=O)c2cccc(NCCCNCCO)c21	sPLA2-III inh 27 | hGIII sPLA2 conf 25 | BODIPY interf inactive
COc1ccc(S(=O)(=O)NCc2cn3c(C)csc3n2)cc1F	none
O=S1(=O)CCS(=O)(=O)C1c1ccccc1	sPLA2-III inh 20.2 | hGIII sPLA2 conf inactive | BODIPY interf inactive
Nc1ccc(Oc2cc(N)cc(Oc3ccccc3)c2)cc1	sPLA2-III inh 23.1 | hGIII sPLA2 conf inactive | BODIPY interf inactive
COC(=O)c1cc2c(C)nn(-c3ccccc3)c2s1	none
CCOC(=O)CCNC(=O)N1CCCC(CCC(=O)N(C)CCc2ccccn2)C1 (configuration not stated)	sPLA2-III inh 24 | hGIII sPLA2 conf inactive | BODIPY interf inactive
CCOC(=O)Cc1csc(SCC(=O)Nc2cccc(C#N)c2)n1	none
CCNC(=S)N(CCc1ccc(S(N)(=O)=O)cc1)C1CC(=O)N(c2ccccc2)C1=O (configuration not stated)	none
Cc1ccc2c(CN3CCN(Cc4ccccc4)CC3)cc(=O)oc2c1	none
CCOc1ccc(NS(=O)(=O)c2ccc(OCC(=O)NCc3ccncc3)cc2)cc1	none
CCNCCC(CCC(C)C)c1ccc2c(c1)OCO2 (configuration not stated)	none
CC(=O)Nc1cccc(N(C)C)c1	none
Cc1cc(Br)ccc1NC(=O)CNC(=O)CN(C)Cc1nc2ccccc2c(=O)[nH]1	sPLA2-III inh 24.6 | hGIII sPLA2 conf inactive | BODIPY interf inactive
O=[N+]([O-])c1ccccc1N=NNc1ccccc1	none
CCOC(=O)c1c(CSC(=N)N)n(-c2ccccc2)c2cc(Br)c(OC(C)=O)cc12	sPLA2-III inh 44 | hGIII sPLA2 conf 35 | BODIPY interf inactive | 535nm interf DR inactive
Cc1ccc(-n2c(=S)[nH]c3nc4c(cc3c2=O)COC(C)(C)C4)cc1	none
CCN(CC)c1ccc(NC(=O)CSc2nnc(-c3ccc(Cl)cc3)n2Cc2ccco2)cc1	none
C=CC[C@]12C[C@@]3(O[C@H](C4CCCCC4)N=C3C[C@H](c3ccc(OC)cc3)[C@H]1C)N(Cc1ccncc1)C2=O	none
CCn1cc(C2C3=C(CC(C)(C)CC3=O)N(c3ccc(C)cc3)C3=C2C(=O)CC(C)(C)C3)c(C)n1	sPLA2-III inh 20 | hGIII sPLA2 conf inactive | BODIPY interf inactive
S=c1[nH]nc(COc2ccc(Cl)cc2)n1-c1ccccc1	sPLA2-III inh 21.3 | hGIII sPLA2 conf 33.7 | BODIPY interf inactive | 535nm interf DR inactive
CC(C)=CCN1CCN(Cc2cccc3nonc23)CC1CCO (configuration not stated)	none
C/C(=N/NS(=O)(=O)c1ccc(C)cc1)c1ccc(NC(=O)C(F)(F)F)cc1	sPLA2-III inh 21.7 | hGIII sPLA2 conf inactive | BODIPY interf inactive
N#CCC1(O)C(=O)Nc2ccccc21 (configuration not stated)	none
CCOCCCn1c(-c2ccc(Cl)cc2)n[nH]c1=S	sPLA2-III inh 21.9 | hGIII sPLA2 conf inactive | BODIPY interf inactive
O=C(OCc1cn(Cc2ccccc2F)nn1)N1CCOCC1	none
CC(C)CCC(CCNCc1ccccn1)c1ccc2c(c1)OCO2 (configuration not stated)	sPLA2-III inh 23.4 | hGIII sPLA2 conf inactive | BODIPY interf inactive
Cc1cccc(C(=O)N[C@@H]2CC[C@@]34CCCN3C(=O)CCC[C@H]4[C@H]2C)c1	none (no result: proKLK7 act)
